# KB-3-1 tox – KB-3-1 parental cell cytotoxicity. KB-3-1 viability, CellTiter-Glo ATP luminescence, 72 h. Potency, µM (titrated, usually from 46.1 µM), actives largely listed as cytotoxic. actives 1.4% (n = 400,000); note: % is set by controls: 0 for no effect and ±100 for the full control effect; nearly all actives have a fitted effect of over 60% in size
#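 Parental KB-3-1 adenocarcinoma cells in phenol-red-free DMEM with 10% FBS were pin-treated with compounds at several concentrations, incubated 72 h at 37 °C, and viability read by CellTiter-Glo luminescence; concentration-effect curves were fitted after normalization.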
# ATXN2 expr inh – inhibitors of ATXN2 expression; HEK-293 ATXN2-luciferase reporter, luminescence, 24 h; Potency, µM (titrated, usually from 57 µM), for the others: at the highest dose activity change, negative = inhibition, most hits filed as inhibitors; actives 0.72% (n = 360,000); AID 1745845; note: % is set by controls: 0 for no effect and ±100 for the full control effect; nearly all actives have a fitted effect of over 55% in size
#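 ATXN2-luciferase reporter cells (luciferase flanked by upstream and downstream ATXN2 gene portions) were treated 24 h at 37 °C with compounds at up to 57 uM. SteadyGlo luminescence gave expression; GF-AFC fluorescence gave viability.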
# TGFb SMAD3 inh – inhibitors of TGF-b signaling | HepG2 CAGA-GFP TGF-b/SMAD3 reporter, GFP fluorescence, 18 h; TGF-beta stimulated, 500 pg/mL final | Potency, µM (top dose mostly 46.1 µM), for the others: at the highest dose activity, negative = inhibition, hits mostly inhibitors | actives 1.2% (n = 410,000) | AID 588855; note: % is set by controls: 0 for no effect and ±100 for the full control effect; nearly all actives have a fitted effect of over 65% in size
#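 Inhibition was scored as loss of TGF-beta-induced (500 pg/mL final, 18 hours, 37 degrees C) GFP in HEPG2 cells carrying a CAGA-GFP reporter, in DMEM with 1% FBS. Well GFP was summed per cell; Activity was normalised to unstimulated and stimulated DMSO wells, then concentration-response fitting.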
# HepG2 viability – kills HepG2 cells in TGF-b inhibitor counter-screen; HepG2 CAGA-GFP viability, ATP luminescence, 18 h; Potency, µM (top dose mostly 46.1 µM), without a hit: top-dose activity change, negative = cytotoxicity, actives largely listed as cytotoxic; actives 0.76% (n = 410,000)
#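 CellTiter-Glo luminescence gave cytotoxicity after 18 hours at 37 degrees C. The cells were HepG2 CAGA-GFP in 1% FBS DMEM, stimulated with 500 pg/mL TGF-beta after compound addition. %Activity was normalised to no-cell wells (complete cell-killing) and DMSO (no toxicity), and curves were fitted and classified.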
# ATXN viability – viability counter-screen for ATXN expression inhibitors; S2 cells (HEK-293 line with an ATXN2-luciferase reporter) viability, CellTiter-Fluor protease fluorescence, 24 h; Potency, µM (series often up to 56.7 µM), usual class: cytotoxic; actives 0.49% (n = 400,000); note: nearly all actives have a fitted effect of over 40% in size
# KB-V1 MDR tox – kills drug-selected multidrug resistant KB-V1 cells; KB-V1 MDR cells viability, CellTiter-Glo, 72 h; Potency, µM (series often up to 46.1 µM), most hits filed as cytotoxic; actives 3.4% (n = 400,000); AID 1347076; note: % is set by controls: 0 for no effect and ±100 for the full control effect; nearly all actives have a fitted effect of over 60% in size
#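 In this primary screen, KB-V1 cells overexpressing P-gp are incubated with library compounds (lowest to highest concentration) for 72 h at 37 degrees C before a luminescent ATP viability read.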
# * marks the source's active call; other numbers are inactive results; i = inactive; ? = inconclusive; / = no result shown; [ ] = dose if it differs, or a comment. Sampled rows, rich in hits. Any-hit rate of the full collection: about 5.9%. Calls come from the whole dose curve; as a rule, active = well fitted curve in the direction sought with a large enough effect; inconclusive = small, poorly fitted or top-dose-only effect, or another doubt; inactive = no such curve, though single readings can be large; an effect the other way counts as inactive or inconclusive. Potency is the fitted concentration of half-maximal effect.
SMILES,KB-3-1 tox,ATXN2 expr inh,TGFb SMAD3 inh,HepG2 viability,ATXN viability,KB-V1 MDR tox
O=C1NC(Cc2ccc(O)cc2)c2nc3cc(Cl)ccc3c(=O)n2-c2cc3ccccc3cc21 (stereo not given),?,?,?,-9%,?,?
Cc1c(C(=O)NCc2ccc3c(c2)OCCO3)sc(=O)n1Cc1ccc(S(=O)(=O)N(C)C)cc1,?,-15%,?,-15%,i,9.2µM*
COC(=O)[C@@]12C[C@@H](CC(=O)NCc3cccs3)C(=O)N(Cc3cccc4ccccc34)C1=CCC(C)(C)C2,?,/,/,/,/,16µM*
O=C(c1ccco1)N1CCN(C(=O)c2ccc(COc3ccc4c(c3)CCC4)o2)CC1,i,3%,-1%,-34%,i,16µM*
O=C(O)c1cccnc1Nc1ccc(Cl)cc1,7.3µM*,277%,-2%,-4%,i,12µM*
CC1Cc2ccccc2N1C(=O)CSc1nnnn1C (stereo not given),i,-10%,5%,-22%,i,i
COC(=O)c1c[nH]c2c1-c1cc(C(=O)OCc3ccccc3)n(S(=O)(=O)c3ccc(C)cc3)c1C(=O)C2=O,2.9µM*,?,0.45µM*,0.56µM*,?,5.8µM*
Cc1ccc2onc(CC(=O)N3CCN(c4cccc(Cl)c4)CC3)c2c1,i,0%,?,-23%,i,i
C=CCN(c1ccccc1OC)S(=O)(=O)c1cccc(C(=O)OCC(=O)c2c(N)n(C)c(=O)n(C)c2=O)c1,?,-20%,?,-4%,?,8.2µM*
COc1ccc(NC(=O)C2Cc3c(-c4cccc(C(C)=O)c4)ccnc3O2)cc1OC (stereo not given),5.2µM*,?,-6%,-21%,i,9.2µM*
Nc1cc(=O)[nH]c(SCC(=O)Nc2cc(S(=O)(=O)N3CCCCCC3)ccc2Cl)n1,i,-9%,7%,-15%,i,i
CCOC(=O)c1cc2c(=O)n3ccccc3nc2n(CC2CCCO2)c1=NC(=O)c1ccc(OCC)cc1 (stereo not given),i,6%,-2%,3%,i,i
CC(C)(C)NC(=O)C(c1ccco1)N(C(=O)c1csnn1)c1ccccc1 (stereo not given),i,0%,15%,7%,i,15µM*
CNc1ccc(C=C2c3ccccc3-c3ccccc32)cc1,?,/,?,-40%,/,?
Cc1nn2c(NCc3ccccn3)cc(C(C)C)nc2c1-c1ccccc1,i,/,11µM*,-61%,?,?
COc1cc(OC)cc(C2=Cc3ccc(OC)cc3C(CC(C)=O)N2c2ccc(-c3cccs3)cc2)c1 (stereo not given),7.3µM*,-2%,/,/,?,i
N#CNC(=Nc1ccccc1)SCc1ccc(C(=O)O)cc1,i,12%,-2%,-4%,i,i
O=C(OCCC12CC3CC(CC(C3)C1)C2)c1ccc(NCc2cc(O)ccc2O)cc1,15µM*,?,?,-90%,/,?
O=C(N/N=C/c1cccc2ccccc12)c1ccncc1,i,/,25%,10%,i,?
CN1CCCN(C(=O)c2cccc(Cl)c2)CC1,i,8%,-27%,-1%,i,i
COC(=O)c1sccc1S(=O)(=O)N(CC(=O)NCc1ccc(F)cc1)c1ccc(C)c(C)c1,i,-1%,-11%,-20%,i,i
COc1ccc(CN2CCN(C(=O)c3ccccc3C(=O)c3ccccc3)CC2)cc1OC,i,15%,-9%,-6%,i,16µM*
CCOC(=O)c1cnc2ccc(C)cc2c1Sc1ccc(F)cc1,?,16%,?,-28%,i,?
Cc1cc(Br)ccc1NC(=O)c1ccco1,i,30%,-17%,0%,i,i
